# Shown are actives, neighbours in structure and some others; about 1% of the full set was active somewhere.
# E-sel TNF inh = blocks E-selectin expression induced by TNF alpha; HUVEC TNFa-induced E-selectin immunofluorescence, high content; inhibition, % at 2 µM; hit rate 0.71% among 120,000; AID 1246;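 active = inhibition above the batch mean plus 3 SD, and confirmed as a hit on visual image review, cut at about 43% in these data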;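 note: 0% = TNF-stimulated DMSO wells and 100% = unstimulated control wells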
# TNFa cytotox = HUVEC cytotoxicity counter-screen, TNF alpha stimulated | HUVEC TNFalpha-stimulated, Hoechst cell count, imaging | cell count reduction, % at 2 µM | hit rate 0.17% among 93,000;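 active = cell count reduction exceeding the screen mean by over 5 SD, scaled to untreated wells per plate, cut at about 78% in these data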;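 note: cells counted after 24 h of TNF alpha exposure following the 1 h pretreatment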
# F-actin modifier = modifiers of cytoskeleton assembly; inhibition, % at 2 µM; HUVEC TNFa F-actin phalloidin imaging, high content; hit rate 0.18% among 91,000;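 active = inhibition above the batch mean plus 3 SD and confirmed as a hit by visual image inspection, cut at about 30% in these data, passing the limit was not always enough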
# VCAM1 TNFa inh = reduces TNF alpha induced VCAM1 expression in HUVEC; AID 802; HUVEC TNFa-induced VCAM-1 immunofluorescence, high-content imaging; inhibition, % at 2 µM; hit rate 0.48% among 95,000;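 active = inhibition above the batch mean plus 3 SD, with images confirmed as a hit by eye, cut at about 37% in these data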;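 note: 0% = TNF-stimulated DMSO wells and 100% = unstimulated control wells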
# * marks the source's active call; other numbers are inactive results; . = no result given.
SMILES,E-sel TNF inh,TNFa cytotox,F-actin modifier,VCAM1 TNFa inh
COc1ccc(CCNC(=O)CSc2ccc(Br)cc2)cc1OC,-36,.,.,.
Nc1ccccc1NC(=O)c1ccccc1N,.,93*,-3,81*
Cc1cc(C(=O)NN)c2cc(Br)ccc2n1,-10,52,12,56*
COCC(C)NC(=O)CCS(=O)(=O)c1nc(-c2ccc(OC)cc2)cc(C(F)(F)F)n1 (centres undefined),83*,.,.,.
O=C(Oc1ccc(/C=N/O)cc1)c1ccccc1,-20,-16,-16,0
Cn1c(=O)[nH]c(=O)c2c1nc(N1CCCCCC1)n2CC(N)=O,-42,-9,-6,10
COc1ccc(-c2nc(C#N)c(NCCCN(C)C)o2)cc1OC,17,-34,35,97*
CCN(CC)c1ncnc2c1cnn2Cc1ccc(Cl)cc1,15,.,.,.
NC(=S)N/N=C\c1ccc(-c2cccc(Cl)c2Cl)o1,1,49,-64,80*
O=c1oc2cc(Oc3ccc(C(F)(F)F)cc3[N+](=O)[O-])ccc2c2c1CCCC2,-27,.,.,.
COc1ccc(CC(=O)N2CCN=C2SC)cc1,6,-31,5,3
NC(=O)c1c(NC(=O)Cc2cccs2)sc2c1CCC2,6,1,2,92*
Cc1cccc(C(=O)N/N=C/c2ccc(OC3CSC3)cc2)c1,-26,-10,-3,5
N#Cc1ccc(-n2c(-c3ccccc3)nnc2-c2ccccc2)cc1C#N,15,-37,13,-54
COc1ccc(/C=N/OCC(=O)N2CC3(C)CC2CC(C)(C)C3)cc1 (centres undefined),-18,-15,-11,5
COC(=O)CN1C(=S)N(c2ccc(Cl)cc2)C(=O)C1CC(=O)Nc1ccc(Cl)cc1 (centres undefined),57*,.,.,.
CSc1ccccc1C(=O)NCc1ccc(C)cc1,-5,.,.,.
COc1ccc(N/C=C/C(=O)c2ccc(C)cc2)c([N+](=O)[O-])c1,65*,-7,19,-6
CCCCSc1nc(C)cc(SCC(=O)N/N=C/c2cccc(OC)c2O)n1,-17,42,31,44*
Cc1cc(C)cc(OCC(=O)Nc2nonc2NC(=O)COc2cc(C)cc(C)c2)c1,-11,76,-32,78*
Cc1cc(NC(=O)Cn2c(=O)c3c(ncn3CC(C)C)n(Cc3ccccc3)c2=O)no1,-30,.,.,.
CCOC(=O)CS(=O)(=O)c1nc(-c2ccc(F)cc2)cc(C(F)(F)F)n1,58*,.,.,.
Cc1cc(C)n(C(=O)c2cc(F)c(F)cc2C)n1,14,.,.,.
Fc1ccc(-c2nnc(-n3nnc4ccccc43)c3ccccc23)cc1,-6,11,-4,-2
Cc1cc(NC(=O)CSc2nc3ccccc3c(=O)n2C2CCCC2)no1,-2,46,14,68*
SMILES,E-sel TNF inh,TNFa cytotox,F-actin modifier,VCAM1 TNFa inh
Cc1ccc(NC(=O)CSc2nc3ccccc3c3nc(CCc4c(C)n[nH]c4C)nn23)cc1F,82*,-6,4,-13
O=C(/C=C/c1ccccc1)Nc1ncn[nH]1,60*,-8,10,31
CSC1=NCCN1C(=O)Cc1ccc(Cl)cc1,-6,10,-8,44*
O=C1CC(c2ccccc2)CC2=C1CN(C1CCCCC1)CN2 (centres undefined),70*,-12,2,-6
Cc1ccc(C)c(N(CC(=O)NC2CCCC2)C(=O)c2cc3cc4cc(C)ccc4nc3s2)c1,.,84*,1,48
Cc1ccn2cc(CCNS(=O)(=O)c3ccc(F)c(C(F)(F)F)c3)nc2c1,89*,-14,-4,-4
OC1(c2cccc(C(F)(F)F)c2)CCN(c2ncnc3c2[nH]c2ccc(F)cc23)CC1,.,-11,7,54*
CCC(CO)n1c(=S)[nH]c2cc(OC)c(OC)cc2c1=O (centres undefined),-15,.,.,.
CCOC(=O)N1CCC(NC(=O)c2ccc(CS(=O)(=O)c3ccc(OC)cc3)o2)CC1,.,-32,27,85*
CCN(CC)c1ccc(NC(=O)C2CC3CCC2C3)cc1 (centres undefined),96*,.,.,.
COc1ccc(CNn2c(-c3cccs3)nc3ccccc3c2=O)cc1OC,-2,.,.,.
O=C(Nc1ccccc1)N1CCn2c1nc1ccccc12,-13,10,-2,16
Cc1cc(C)n(C(=O)CNC(=O)CCc2ccccc2)n1,99*,-32,-16,15
CC(C)=NNc1nc2sc3c(c2c(=O)[nH]1)CC(C)(C)OC3,-8,.,.,.
COC(=O)CN1C(=S)N(c2ccc(Cl)cc2)C(=O)C1CC(=O)Nc1ccc(F)cc1 (centres undefined),17,.,.,.
CNC(=O)CN(c1ccc(OC)cc1)S(=O)(=O)c1ccc(F)cc1,-3,-6,-9,93*
COC12NC(=O)N(C)C1(OC)C(=O)N(C)C(=O)N2C (centres undefined),-1,.,.,.
CCC[n+]1cn(/C(C(=S)Nc2cccc(Cl)c2C)=C(/[O-])c2ccc(OC)c(OC)c2)c2ccccc21,8,.,.,.
O=C1N=c2ccc(Br)cc2=C1c1sc(=S)n(NS(=O)(=O)c2ccccc2)c1O,9,.,.,.
CC(C)OCCCNC(=O)c1cccs1,-7,0,11,18
COc1cc(NC(=O)C(C)C)ccc1NC(=O)c1ccco1,.,-17,-18,14
Cc1c(NC(=S)NC(NC(=O)C(C)C)C(Cl)(Cl)Cl)c(=O)n(-c2ccccc2)n1C (centres undefined),-21,.,.,.
CCNc1nc(CC)nc2c1oc1ccccc12,-33,.,.,.
COC(=O)c1cc2sccc2n1CC(=O)N1CCCc2ccccc21,.,-11,3,12
O=C(NNc1nc2ccccc2s1)Nc1ccccc1,62*,.,.,.
SMILES,E-sel TNF inh,TNFa cytotox,F-actin modifier,VCAM1 TNFa inh
CCOC(=O)C1=C(c2ccccc2)OC(N)=C(C#N)C1c1ccco1 (centres undefined),-8,68,33,69*
CN(C)S(=O)(=O)c1ccc(NS(=O)(=O)/C=C/c2ccccc2)cc1,99*,-46,-2,14
Cc1nn(CC(=O)OC(C)C(=O)Nc2ccccc2[N+](=O)[O-])c(C)c1[N+](=O)[O-] (centres undefined),26,.,.,.
CCCOc1ccc(NC(=O)C(=O)NCCCn2ccnc2)cc1,78*,.,.,.
Cc1cc(NC(=O)C(=O)NCCN2CCN(C(=O)c3cccs3)CC2)ccc1Br,0,-28,34*,-1
N/C(Cc1ccccc1)=N\OC(=O)c1cccc2ccccc12,-6,.,.,.
CCCC(=O)Nc1ccc(C(=O)NNC(=O)c2ccco2)cc1,.,-15,4,8
Cc1c(Cl)c(C(=O)NNC(=S)NCc2ccco2)nn1C,0,2,7,-20
COc1cc2[nH]cc(C(=O)NCCc3ccccc3)c(=O)c2cc1OC,18,-3,-5,92*
CNC(=S)N=Nc1c(O)[nH]c2ccc(C(C)C)cc12,68*,.,.,.
CCCN(CCC)CCCNC(=S)Nc1ccc2nc3n(c(=O)c2c1)CCCCC3,-27,.,.,.

# Source: PubChem (Columbia University Molecular Screening Center)
